# Values joined by “and” are separate entries in the source; they are usually repeats but may differ in a detail not shown here. Equal entries are not always repeated. Active and inactive are the calls of the source. Unless noted, no stated cut-off is given here; in the data, active means inhibition above about 80%; inactive means the rest.
# Tests used:
# [1] = growth inhibition, single agent or in combination, cell-based, chromothripsis tumors, cisplatin or BGB combos (AID 1671449); details: LFS_MB_P medulloblastoma cells;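 further: cells exposed for 96 hours; 0% = vehicle DMSO and 100% = killing by high DMSO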
# [2] = growth inhibition, single agent and combos, cell-based, chromothripsis tumors, cisplatin or BGB combos (AID 1671450); details: HDN33 neuroblastoma cells, stronger effect = higher value;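 further: cells exposed to compound for four days; 0% = vehicle DMSO and 100% = cell killing by high DMSO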
# [3] = growth inhibition, single agents and combos, ICB984, cell-based, cisplatin or BGB combos, synergistic combos for chromothripsis tumors (AID 1671451; call rule not given here;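 further: cells exposed for 96 hours before readout; 0% = vehicle DMSO and 100% = killing by high DMSO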); details: ICB984 medulloblastoma cells, drug combinations, stronger effect = higher value
# [4] = growth inhibition, single agents and combos, LFS_MB_1R, cell-based, cisplatin or BGB combos, synergistic combos for chromothripsis tumors (AID 1671452); details: LFS_MB_1R medulloblastoma cells, stronger effect = higher value;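 further: cells exposed for 96 hours before readout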
# [5] = growth inhibition, single agents and combos, HTB85, cell-based, BGB or cisplatin IC20 combos, synergistic combos for chromothripsis tumors (AID 1671453); details: HTB85 osteosarcoma cells, drug combinations, stronger effect = higher value;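 further: cells exposed for 96 hours before readout; 0% = vehicle DMSO and 100% = high DMSO killing control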
# [6] = growth inhibition, single agents and combos, CRL2098, cell-based, BGB or cisplatin IC20 combos, synergistic combos for chromothripsis tumors (AID 1671454); details: CRL2098 osteosarcoma cells, drug combinations, stronger effect = higher value;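 further: cells exposed for 96 h before readout; 0% = vehicle DMSO and 100% = killing by high DMSO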
# [7] = growth inhibition, single agents and combos, HD-MB03, cell-based, BGB or cisplatin IC20 combos, synergistic combos for chromothripsis tumors (AID 1671455; in the data active means inhibition above about 83%;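 further: 0% = vehicle DMSO and 100% = high DMSO as cytotoxic control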); details: HD-MB03 medulloblastoma cells, stronger effect = higher value
# [8] = growth inhibition, single agents and combos, UWB1.289, cell-based, BGB or cisplatin combos, synergistic combos for chromothripsis tumors (AID 1671456); details: UWB1.289 ovarian carcinoma cells, stronger effect = higher value;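 further: cells exposed to compound for four days; 0% = vehicle DMSO and 100% = killing by high DMSO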
# [9] = growth inhibition, single agents and combos, LFS_MB_2R, cell-based, cisplatin combos, synergistic combos for chromothripsis tumors (AID 1671457); details: LFS_MB_2R medulloblastoma cells, stronger effect = higher value;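 further: cells exposed to compound for four days before readout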
# [10] = growth inhibition, MDA-MB-436, cell-based, BGB or cisplatin combos, synergistic combos for chromothripsis tumors (AID 1671458; call rule not given here;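 further: cells exposed for 96 hours; 0% = vehicle DMSO and 100% = killing by high DMSO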); details: MDA-MB-436 breast carcinoma growth inhibition, drug combinations, stronger effect = higher value
# [11] = UWB1.289_BRCA1 ovarian cancer growth, cell-based, BGB or cisplatin combinations (AID 1671459); details: UWB1.289 BRCA1 ovarian carcinoma, drug combinations, stronger effect = higher value
# [12] = drug combination toxicity in non-malignant astrocytes – cell-based, BGB or cisplatin IC20 combos, cytotoxicity control for chromothriptic childhood tumor combination screen (AID 1671460); details: Human astrocytes, viability inhibition, drug combinations, at 0.5 µM, stronger effect = higher value;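 further: cells exposed to compounds for 96 hours before viability readout; 0% = vehicle and 100% = killing control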
# [13] = BT084 cell growth, single and combined drugs, ICGC_MB145, cisplatin and BGB IC40 combos (AID 1671461); details: BT084 medulloblastoma cells, drug combinations, stronger effect = higher value;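 further: cells exposed to drugs for 96 hours; 0% = vehicle DMSO and 100% = high DMSO full killing control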
# [14] = RCMB18 cell growth, single agent and combined, cisplatin and BGB IC40 combos (AID 1671462); details: RCMB18 medulloblastoma cells, stronger effect = higher value;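 further: cells exposed to compound for four days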
# [15] = CRL1545 cell growth, single agent and combined, cisplatin and BGB IC20 combos (AID 1671464); details: CRL1545 osteosarcoma cells, stronger effect = higher value;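 further: cells exposed to compound for 96 hours before readout; 0% = vehicle DMSO and 100% = high DMSO killing control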
# [16] = at 0.5 µM, stronger effect = higher value
# [17] = measured here: combination with BGB IC20, at 0.005 µM
# [18] = measured here: combination with BGB IC40, at 0.005 µM
# [19] = measured here: combination with BGB IC40, at 0.05 µM
# [20] = measured here: combination with cisplatin, at 0.5 µM, stronger effect = higher value
# [21] = measured here: combination with cisplatin, at 5 µM, stronger effect = higher value
# [22] = measured here: with BGB IC20 combination, at 0.5 µM
# [23] = measured here: with cisplatin IC20 combination, at 0.5 µM
# [24] = measured here: 5 uM single agent, at 5 µM
# [25] = measured here: combination with cisplatin, at 0.5 µM
# [26] = measured here: combination with cisplatin, at 5 µM
# [27] = measured here: with BGB IC20, at 0.5 µM
# [28] = measured here: with BGB IC20, at 5 µM
# [29] = measured here: with cisplatin IC20, at 0.5 µM
# [30] = measured here: with cisplatin IC20, at 5 µM
compound,measurement,setting,value
C=C1C(=O)O[C@@H]2C=C(C)CCC=C(C)CC[C@@H]12,inhibition,[1]; [16],-19.3% (inactive)
same,inhibition,[1]; [17],-3.36%
same,inhibition,[1]; [18],-13.6%
same,inhibition,[1]; [19],7.16%
same,inhibition,[1]; [20],-51.8%
same,inhibition,[1]; [21],114%
same,inhibition,"[2]; BGB combo, at 5 µM",5.76%
same,inhibition,[2]; at 0.5 µM,-17.6% (inactive)
same,inhibition,"[2]; cisplatin combo, at 5 µM",29.9%
same,inhibition,[2]; [22],-23.4%
same,inhibition,[2]; [23],-29.2%
same,inhibition,"[2]; single agent, at 5 µM",38.5%
same,inhibition,"[3]; BGB IC20 combo, at 0.005 µM",4.25%
same,inhibition,"[3]; BGB IC40 combo, at 0.005 µM",-33%
same,inhibition,"[3]; BGB IC40 combo, at 0.05 µM",53.7%
same,inhibition,[3]; at 0.5 µM,-17.1% (inactive)
same,inhibition,"[3]; cisplatin combo, at 0.05 µM",51.9%
same,inhibition,"[3]; cisplatin combo, at 0.5 µM",-18%
same,inhibition,"[3]; cisplatin combo, at 5 µM",-19.3%
same,inhibition,[3]; [24],-11.6%
same,inhibition,[4]; at 0.5 µM,-31.9% (inactive)
same,inhibition,[4]; [19],-18.3%
same,inhibition,[4]; [25],-29.4%
same,inhibition,[4]; [26],98.6%
same,inhibition,[5]; at 0.5 µM,-6.12% (inactive)
same,inhibition,[5]; [27],-12.5%
same,inhibition,[5]; [28],51.6%
same,inhibition,[5]; [29],-4.05%
same,inhibition,[5]; [30],62.5%
same,inhibition,"[5]; single agent, at 5 µM",66.5%
same,inhibition,[6]; at 0.5 µM,-64.3% (inactive)
same,inhibition,"[6]; measured here: combination with BGB at IC20, at 0.5 µM",-14.4%
same,inhibition,"[6]; measured here: combination with cisplatin at IC20, at 0.5 µM",-90.7%
same,inhibition,[7]; at 0.5 µM,-8.56% (inactive)
same,inhibition,"[7]; measured here: combo with BGB at IC20, at 0.5 µM",5.57%
same,inhibition,"[7]; measured here: combo with cisplatin at IC20, at 0.5 µM",-16.5%
same,inhibition,[8]; at 0.5 µM,-5.91% (inactive)
same,inhibition,"[8]; measured here: inhibition with BGB combination, at 0.05 µM",-14.1%
same,inhibition,"[8]; measured here: inhibition with cisplatin combination, at 0.05 µM",-20.4%
same,inhibition,[9]; at 0.5 µM,-23.7% (inactive)
same,inhibition,[9]; [25],-29.5%
same,inhibition,[9]; [26],43.1%
same,inhibition,[10]; at 0.5 µM,-0.98% (inactive)
same,inhibition,"[10]; measured here: BGB combination, at 0.5 µM",1.65%
same,inhibition,"[10]; measured here: BGB combination, at 5 µM",39.9%
same,inhibition,"[10]; measured here: cisplatin combination, at 0.5 µM",-3.72%
same,inhibition,"[10]; measured here: cisplatin combination, at 5 µM",56.7%
same,inhibition,"[11]; BGB combination, concentration series, at 5 µM",44.1%
same,inhibition,[11]; at 0.5 µM,-3.8% (inactive)
same,inhibition,"[11]; cisplatin combination, concentration series, at 5 µM",48.6%
same,inhibition,[12],3.62% (inactive)
same,inhibition,[12]; measured here: combo with BGB IC20,4.43%
same,inhibition,[12]; measured here: combo with cisplatin IC20,0.413%
same,inhibition,[13]; at 0.5 µM,-5.97% (inactive)
same,inhibition,"[13]; cisplatin combination, at 0.5 µM",-9.26%
same,inhibition,"[13]; cisplatin combination, at 5 µM",48.9%
same,inhibition,"[13]; measured here: BGB IC40 combination 0.05 uM, at 0.05 µM",-2.12%
same,inhibition,"[13]; single agent, at 5 µM",20.7%
same,inhibition,[14]; at 0.5 µM,9.79% (inactive)
same,inhibition,"[14]; cisplatin combo, at 5 µM",75.6%
same,inhibition,"[14]; measured here: BGB IC40 combination, at 0.05 µM",6.86%
same,inhibition,[14]; [25],15.7%
same,inhibition,"[14]; single agent, at 5 µM",33.4%
same,inhibition,[15]; at 0.5 µM,8.87% (inactive)
same,inhibition,[15]; [22],-16.3%
same,inhibition,[15]; [23],21.4%
same,inhibition,"[15]; single agent, at 0.05 µM",18.3%
same,inhibition,"[15]; single agent, at 5 µM",72.3%
CN(C)CCNC(=O)c1cccn2c(=O)c3cc4ccccc4cc3nc12,inhibition,[1]; [16],-18% (inactive) and -22.8% (inactive)
same,inhibition,[1]; [17],-22.4% and -7.9%
same,inhibition,[1]; [18],-33.3% and -28%
same,inhibition,[1]; [19],-30.9% and 0.948%
same,inhibition,[1]; [20],-27.4% and -25.4%
same,inhibition,[1]; [21],25.9% and 73.9%
same,inhibition,"[2]; BGB combo, at 5 µM",58.1% and 71.8%
same,inhibition,[2]; at 0.5 µM,4.02% (inactive) and 16.5% (inactive)
same,inhibition,"[2]; cisplatin combo, at 5 µM",63.6% and 83.1%
same,inhibition,[2]; [22],-3.52% and 15.5%
same,inhibition,[2]; [23],5.98% and 5.66%
same,inhibition,"[2]; single agent, at 5 µM",67.9% and 86.2%
same,inhibition,"[3]; BGB IC20 combo, at 0.005 µM",-2.65% and -7.73%
same,inhibition,"[3]; BGB IC40 combo, at 0.005 µM",-19% and -46.8%
same,inhibition,"[3]; BGB IC40 combo, at 0.05 µM",29.2% and 25.5%
same,inhibition,[3]; at 0.5 µM,-22.7% (inactive) and -19.3% (inactive)
same,inhibition,"[3]; cisplatin combo, at 0.05 µM",25.8% and 22.5%
same,inhibition,"[3]; cisplatin combo, at 0.5 µM",-35.6% and -11.2%
same,inhibition,"[3]; cisplatin combo, at 5 µM",-26.2% and -47.1%
same,inhibition,[3]; [24],-15.3% and -26.1%
same,inhibition,[4]; at 0.5 µM,-22.6% (inactive) and -0.28% (inactive)
same,inhibition,[4]; [19],-22.9% and -35.5%
same,inhibition,[4]; [25],-29.9% and 26.6%
same,inhibition,[4]; [26],66.5% and 90.2%
same,inhibition,[5]; at 0.5 µM,-6.94% (inactive) and -9.64% (inactive)
same,inhibition,[5]; [27],10% and -19.8%
same,inhibition,[5]; [28],24.9% and 50.6%
same,inhibition,[5]; [29],-22.5% and -20.8%
same,inhibition,[5]; [30],24% and 36.1%
same,inhibition,"[5]; single agent, at 5 µM",45.2% and 66.6%

# Reference: PubChem BioAssay
